Measured values taken from PubChem BioAssay (Tox21).
Records with an inconclusive call do not appear. A call without a number means that no potency is given here. Activity calls are given as the source filed them. Unless noted, calls follow the shape of the dose curve; as a rule, active = well fitted curve in the direction sought with a large enough effect in the repeat runs; inconclusive = weak or mixed curves; inactive = no such curve, though single readings can be large; an effect the other way counts as inactive or inconclusive.

Biological target: Estrogen receptor (Homo sapiens) (UniProt P03372)
Assay: qHTS assay to identify small molecule antagonists of the estrogen receptor alpha (ER-alpha) signaling pathway using the BG1 cell line in the presence of 0.1 nM 17-beta-estradiol (AID 1259244); also: nearly all actives have a fitted effect of over 50% in size
Conditions: VM7Luc4E2 (BG1) ERE-luciferase, antagonist mode, 0.1 nM E2, 22 h; series mostly up to 92.4 µM
Summary of the method: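 Antagonist mode: compounds in DMSO are pinned onto VM7Luc4E2 reporter cells, 0.1 nM final 17beta-estradiol is added, and after 22 h at 37C luciferase luminescence is measured with ONE-Glo.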

Estrogen receptor (Homo sapiens), sequence (P03372 whole entry, looked up): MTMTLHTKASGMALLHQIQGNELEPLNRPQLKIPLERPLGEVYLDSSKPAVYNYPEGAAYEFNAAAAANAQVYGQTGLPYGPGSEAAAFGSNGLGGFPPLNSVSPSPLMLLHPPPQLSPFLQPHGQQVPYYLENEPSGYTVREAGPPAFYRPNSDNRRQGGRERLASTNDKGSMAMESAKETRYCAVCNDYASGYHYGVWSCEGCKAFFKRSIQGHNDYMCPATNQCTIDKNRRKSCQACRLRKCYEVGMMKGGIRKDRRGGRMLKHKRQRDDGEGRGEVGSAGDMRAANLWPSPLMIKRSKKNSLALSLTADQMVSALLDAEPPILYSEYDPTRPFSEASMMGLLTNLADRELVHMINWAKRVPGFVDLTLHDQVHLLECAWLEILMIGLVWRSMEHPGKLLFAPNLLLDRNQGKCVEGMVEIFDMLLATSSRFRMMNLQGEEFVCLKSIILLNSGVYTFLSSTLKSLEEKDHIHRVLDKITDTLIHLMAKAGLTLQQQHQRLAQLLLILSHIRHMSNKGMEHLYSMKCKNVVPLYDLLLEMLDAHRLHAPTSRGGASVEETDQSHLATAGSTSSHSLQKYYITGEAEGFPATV

| SMILES | Potency | activity change, negative = inhibition |
| --- | --- | --- |
| Fc1cc(Br)ccc1CBr | inactive |  |
| CC(Cl)(Cl)[N+](=O)[O-] | inactive |  |
| COC(=O)C(c1ccccc1)C1CCCCN1 (stereo not drawn) | inactive |  |
| c1cc2c(c(N3CCNCC3)c1)OCCO2 | inactive |  |
| O=C1OC(CCN2CCCCC2)OC1(c1ccccc1)c1ccccc1 (stereo not drawn) | inactive |  |
| COc1ncc(F)c2nc(S(=O)(=O)Nc3c(F)cccc3F)nn12 | inactive |  |
| Clc1ccccc1N1CCNCC1 | inactive |  |
| O=C(O)c1ccc2[nH]cc(CCCCN3CC=C(c4ccccc4)CC3)c2c1 | inactive |  |
| CCN(CC)C(C)C(=O)c1ccccc1 (stereo not drawn) | inactive |  |
| CCOP(=S)(OCC)Oc1ncn(-c2ccccc2)n1 | inactive |  |
| CCCCCCI | inactive |  |
| CCC(=O)C(CCN(C)C)(c1ccccc1)c1ccccc1 | inactive |  |
| CCOC(=O)C(c1c(O)c2ccccc2oc1=O)c1c(O)c2ccccc2oc1=O | inactive |  |
| CC(C(O)c1ccccc1)N(C)C/C=C/c1ccccc1 (stereo not drawn) | inactive |  |
| CC(Oc1ccc(Oc2ncc(C(F)(F)F)cc2Cl)cc1)C(=O)O (stereo not drawn) | inactive |  |
| C#C[C@]1(O)C=C[C@H]2[C@@H]3CCC4=CC(=O)CC[C@@H]4[C@H]3CC[C@@]21CC | inactive |  |
| N#CC(Cl)(Cl)Cl | inactive |  |
| O=C(Nc1ccccc1)c1ccccc1I | inactive |  |
| COP(N)(=S)Oc1ccccc1C(=O)OC(C)C (stereo not drawn) | inactive |  |
| O=CNC(N1CCN(C(NC=O)C(Cl)(Cl)Cl)CC1)C(Cl)(Cl)Cl (stereo not drawn) | inactive |  |
| CC1=C(C(=O)O)N2C(=O)[C@@H](N)[C@H]2SC1 |  | 0.965% [at 19 µM] (inactive) |
| C#CCN1C(=O)COc2cc(F)c(N3C(=O)C4=C(CCCC4)C3=O)cc21 | inactive |  |
| CC(C)CC#N | inactive |  |
| Cc1nc(N)nc(N)n1 | inactive |  |
| CCOC(=O)C1(c2ccccc2)CCN(CCc2ccc(N)cc2)CC1 | inactive |  |
| CCC(=O)c1ccccc1 | inactive |  |
| C[C@]12CC[C@H]3[C@@H](CCC4=CC(=O)CC[C@@]43C)[C@@H]1CC[C@@H]2C(=O)O | inactive |  |

Test system: not listed separately
Assay: qHTS assay to identify small molecule phospholipidosis (PLD) inducers (AID 1259344; active = well fitted curve in the direction sought with a large enough effect; an effect the other way counts as inactive or inconclusive)
Conditions: HepG2 phospholipidosis, LipidTOX Red imaging, 24 h; series mostly up to 38.3 µM
Summary of the method: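 Phospholipid accumulation was scored by imaging: fixed, Hoechst-counterstained HepG2 cells stained with LipidTOX Red after 24 h compound exposure at 37 C. Read-outs were pit count and pit intensity per well or per cell, with amiodarone and DMSO controls.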

| SMILES | outcome |
| --- | --- |
| COC(=O)C(c1ccccc1)C1CCCCN1 (stereo not drawn) | inactive |
| c1cc2c(c(N3CCNCC3)c1)OCCO2 | inactive |
| O=C(O)c1ccc2[nH]cc(CCCCN3CC=C(c4ccccc4)CC3)c2c1 | inactive |
| CCN(CC)C(C)C(=O)c1ccccc1 (stereo not drawn) | inactive |
| COc1ccc2c(c1OC)CN1CCc3cc4c(cc3C1C2)OCO4 (stereo not drawn) | inactive |
| C#C[C@]1(O)C=C[C@H]2[C@@H]3CCC4=CC(=O)CC[C@@H]4[C@H]3CC[C@@]21CC | inactive |

Test system: not listed separately
Assay: qHTS assay to identify small molecule HDAC inhibitors (AID 1259364); also: potency is read from the fitted curve at half-maximal effect;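 also: wild-type HCT-116 cells with endogenous class I/II HDAC activity; nearly all actives have a fitted effect of over 45% in size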; as to activity change, negative = inhibition: top concentration of the series differs between compounds
Conditions: HCT-116 HDAC-Glo I/II luminescence, 2 h; series mostly up to 92.4 µM
Summary of the method: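 Cells (HCT-116, wild type) are seeded at 1,500 per well, incubated overnight, treated with compound in DMSO for 2 hr, then developed with HDAC-Glo I/II reagent for 30 min at room temperature.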

| SMILES | Potency | activity change, negative = inhibition |
| --- | --- | --- |
| Fc1cc(Br)ccc1CBr | inactive |  |
| CC(Cl)(Cl)[N+](=O)[O-] | inactive |  |
| COC(=O)C(c1ccccc1)C1CCCCN1 (stereo not drawn) | inactive |  |
| c1cc2c(c(N3CCNCC3)c1)OCCO2 | inactive |  |
| CNC(=O)N(C)c1nc2ccccc2s1 | 545 nM (active) |  |
| CC1COC2(c3ccccc3Cl)c3cc(Cl)ccc3NC(=O)CN12 (stereo not drawn) | inactive |  |
| O=C1OC(CCN2CCCCC2)OC1(c1ccccc1)c1ccccc1 (stereo not drawn) | inactive |  |
| c1ccc(N2CCNCC2)cc1 | inactive |  |
| COc1ncc(F)c2nc(S(=O)(=O)Nc3c(F)cccc3F)nn12 | inactive |  |
| CNC(=O)Oc1c(C(C)(C)C)cc(C)cc1C(C)(C)C | inactive |  |
| Clc1ccccc1N1CCNCC1 | inactive |  |
| O=C(O)c1ccc2[nH]cc(CCCCN3CC=C(c4ccccc4)CC3)c2c1 | inactive |  |
| CCN(CC)C(C)C(=O)c1ccccc1 (stereo not drawn) | inactive |  |
| CCOP(=S)(OCC)Oc1ncn(-c2ccccc2)n1 | inactive |  |
| COc1ccc2c(c1OC)CN1CCc3cc4c(cc3C1C2)OCO4 (stereo not drawn) | inactive |  |
| CCCCCCI | inactive |  |
| CCC(=O)C(CCN(C)C)(c1ccccc1)c1ccccc1 | inactive |  |
| CCOC(=O)C(c1c(O)c2ccccc2oc1=O)c1c(O)c2ccccc2oc1=O | inactive |  |

| SMILES | Potency | activity change, negative = inhibition |
| --- | --- | --- |
| CC(C(O)c1ccccc1)N(C)C/C=C/c1ccccc1 (stereo not drawn) | inactive |  |
| CCC(C)(C)c1cc(-n2nc3ccccc3n2)c(O)c(C(C)(C)CC)c1 | inactive |  |
| CC(Oc1ccc(Oc2ncc(C(F)(F)F)cc2Cl)cc1)C(=O)O (stereo not drawn) | inactive |  |
| C#C[C@]1(O)C=C[C@H]2[C@@H]3CCC4=CC(=O)CC[C@@H]4[C@H]3CC[C@@]21CC | inactive |  |
| N#CC(Cl)(Cl)Cl | inactive |  |
| COP(N)(=S)Oc1ccccc1C(=O)OC(C)C (stereo not drawn) | inactive |  |
| O=CNC(N1CCN(C(NC=O)C(Cl)(Cl)Cl)CC1)C(Cl)(Cl)Cl (stereo not drawn) | inactive |  |
| CC1=C(C(=O)O)N2C(=O)[C@@H](N)[C@H]2SC1 |  | 5.61% [at 19 µM] (inactive) |
| Cc1cnc[nH]1 | inactive |  |
| C#CCN1C(=O)COc2cc(F)c(N3C(=O)C4=C(CCCC4)C3=O)cc21 | inactive |  |
| CCOP(=O)(OCC)OP(=O)(OCC)OCC | inactive |  |
| CCCCOC(=O)c1ccccc1C(=O)O | inactive |  |
| CC(C)CC#N | inactive |  |
| Cc1nc(N)nc(N)n1 | inactive |  |
| CCOC(=O)C1(c2ccccc2)CCN(CCc2ccc(N)cc2)CC1 | inactive |  |
| CCC(=O)c1ccccc1 | inactive |  |
| C[C@]12CC[C@H]3[C@@H](CCC4=CC(=O)CC[C@@]43C)[C@@H]1CC[C@@H]2C(=O)O | inactive |  |
